FadD28 FP inh = blocks FadD28 binding to the bisubstrate probe; fluorescence polarization; inhibition, % at 12.5 µM; hit rate 0.22% among 360,000; AID 588549; in the data active = inhibition above about 8.5%, passing the limit was not always enough
MazF activator = activators of E. coli MazEF toxin-antitoxin RNase; activation, % at 20 µM; P0AE70; AID 504720; hit rate 0.32% among 350,000; FAM/BHQ RNA-DNA oligo cleavage fluorescence, 5 h; in the data active = activation above about 50%
Target sequence (P0AE70 whole entry, looked up): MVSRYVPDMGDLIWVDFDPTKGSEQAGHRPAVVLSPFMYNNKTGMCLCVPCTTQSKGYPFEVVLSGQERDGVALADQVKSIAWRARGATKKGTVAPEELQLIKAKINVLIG
UGM FP inh = Mtb UDP-galactopyranose mutase inhibition; P9WIQ1; inhibition, % at 10 µM; purified UGM, fluorescence polarization probe displacement; AID 504406; hit rate 0.06% among 320,000; in the data active = inhibition above about 10%, passing the limit was not always enough
Vc quorum ag = induces V. cholerae light production without autoinducers | V. cholerae BH1578 lux reporter, luminescence, 6 h | activation, % at 18.7 µM | hit rate 0.16% among 350,000 | AID 588436; in the data active = activation mostly above about 9.7%, no sharp cut-off
Mtb bLac sens = beta-lactam sensitization of Mtb H37Rv; M. tuberculosis H37Rv growth with meropenem, percent inhibition; inhibition, % at 25 µM; hit rate 0.27% among 330,000; AID 434955; call rule not given here;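 note: growth measured after seven days incubation then overnight dye step; 0% = bacteria only wells and 100% = bacteria with antibiotic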
Rv3671c protease = Rv3671c (M. tuberculosis) protease inhibition | P9WHR9 | inhibition, % at 5.96 µM | hit rate 0.048% among 320,000 | AID 2606; in the data active = inhibition above about 38%;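 note: extracellular domain of Rv3671c used as enzyme; 0% = enzyme with DMSO and 100% = no enzyme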
Target sequence (P9WHR9 whole entry, looked up, the tested form may be a part): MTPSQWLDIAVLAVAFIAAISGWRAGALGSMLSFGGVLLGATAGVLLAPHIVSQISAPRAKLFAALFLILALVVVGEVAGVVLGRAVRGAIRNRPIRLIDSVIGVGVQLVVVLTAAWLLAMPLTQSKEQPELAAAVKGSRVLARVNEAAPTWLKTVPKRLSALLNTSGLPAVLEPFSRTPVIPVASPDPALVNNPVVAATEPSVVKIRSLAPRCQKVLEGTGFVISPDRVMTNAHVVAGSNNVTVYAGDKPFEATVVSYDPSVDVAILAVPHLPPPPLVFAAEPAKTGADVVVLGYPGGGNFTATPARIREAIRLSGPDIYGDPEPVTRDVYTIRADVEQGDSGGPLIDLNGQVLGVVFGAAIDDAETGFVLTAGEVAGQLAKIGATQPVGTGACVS
The depositor's hits bear a star; i = inactive; ? = inconclusive; . = not tested or not shown; + = active, no number. Sampled rows, rich in hits. Any-hit rate of the full collection: about 0.74%.

SMILES	FadD28 FP inh	MazF activator	UGM FP inh	Vc quorum ag	Mtb bLac sens	Rv3671c protease
CN(C)c1ccc(C(=O)N2CCC2(C)C(=O)O)cc1 (stereo not given)	1	.	.	-1	.	.
COc1ccc(C(=O)N2CCC2(C)C(=O)NC(C)C)cc1 (stereo not given)	-1	.	.	i	.	.
Cc1cccc(C)c1-n1nnnc1SCC(=O)c1c(N)n(C2CC2)c(=O)[nH]c1=O	-2	55*	1	0	6	-16
Cc1cc(NC(=O)CSc2nc(-c3ccccc3Cl)nc3c2c(=O)n(C)c(=O)n3C)no1	-1	112*	-3	0	-4	5
CN(N=Cc1ccc([N+](=O)[O-])cc1)c1ccccn1	1	+	.	5	.	.
CCOC(=O)N1CCN(S(=O)(=O)c2ccc(C(=O)N(CCN(C)C)c3nc4ccc(Cl)cc4s3)cc2)CC1	-1	9	1	-1	-25	4
O=C(Nc1ccc(OC(F)F)c(Cl)c1)Nc1ccc2c(c1)OCO2	-3	8	0	-1	10	-1
O=C(NN1C(=O)/C(=C/c2ccc(O)c(O)c2)SC1=S)c1ccccc1	43*	-79	-3	-2	-2	-111
O=C(CCCN1C(=O)/C(=C\c2ccccc2)SC1=S)Nc1ccc(O)cc1C(=O)O	2	3	4	0	-2	-7
CCCCC(=O)N(C)c1c(CC)nc2c(OCCC)cccn12	-4	.	.	i	.	.
O=C(NC1CCCC1)c1sc(=S)n2c1[nH]c(=O)c1ccccc12	29*	-12	0	0	5	4
O=C1CC(=O)N(Cc2ccco2)C(=O)N1	4	-13	-2	-5	-5	-14
O=C1NC(=Nc2ccccc2Cl)S/C1=C\c1cc([N+](=O)[O-])ccc1O	30*	-21	-2	0	7	22
O=C(CCCN1C(=O)/C(=C/c2ccco2)SC1=S)Nc1ccccc1C(=O)O	45*	-3	-3	i	-1	-5
COCCNC(=O)C1(C)CCCN(C(=O)c2cccc(C(F)(F)F)c2)C1 (stereo not given)	-2	.	.	i	.	.
CCCCCC(=O)Nc1cc(S(=O)(=O)O)cc2cc(S(=O)(=O)O)cc(O)c12	35*	-4	.	-2	.	.
O=C(O)c1ccccc1NS(=O)(=O)c1ccc(N/N=C/c2ccc(O)c(O)c2)c([N+](=O)[O-])c1	53*	7	.	1	.	.
CCOC(=O)N1CCN(S(=O)(=O)c2ccc(C(=O)NNc3nc4c(C)cccc4s3)cc2)CC1	17*	2	-1	-1	6	11
O=C1C=C(N2CC2)c2ccccc2C1=O	8.9*	4	.	-5	.	.
Cc1ccccc1OCCn1cc(C(=S)N2CCCC2)c2ccccc21	-2	6	11*	i	-10	-8
COC(=O)Nc1nc(C)c(C(=O)c2ccccc2)s1	-1	5	2	.	1	-9
CSCCC(NS(=O)(=O)c1cccs1)C(=O)NCc1ccc(C)cc1 (stereo not given)	-2	3	-3	i	?	-34
Cc1cc(/C=N/Nc2ccc([N+](=O)[O-])cn2)c(C)n1-c1ccccc1	-6	5	-3	i	3	8
COc1ccc(C(=O)Nc2ccc(OC)c([N+](=O)[O-])c2)cc1Br	-2	6	0	29*	0	-21
CCOC(=O)Cn1c(=NC(=O)c2ccc([N+](=O)[O-])s2)sc2ccccc21	-1	276*	2	0	2	-4
SMILES	FadD28 FP inh	MazF activator	UGM FP inh	Vc quorum ag	Mtb bLac sens	Rv3671c protease
CCCCCCCCCCCCCCCC(O)C(N)CO (stereo not given)	49*	-10	-1	0	15	10
Cc1cccc(N2C(=O)NC(=O)/C(=C/c3cc4c(cc3[N+](=O)[O-])OCO4)C2=O)c1	5	537*	11*	i	13	6
COc1ccc2c(c1)Cc1cc(NC(=O)c3ccccc3-c3ccccc3C(=O)O)ccc1-2	11*	0	.	i	.	.
Cc1ccc(S(=O)(=O)Nc2ccc(F)cc2)cc1C(=O)N1CCOCC1	0	-9	2	-6	-7	-5
COc1ccc(Cl)cc1NC(=O)CSc1nc2[nH]ncc2c(=O)[nH]1	0	5	.	-3	.	.
CSc1nc(-c2ccc(N(C)C)cc2)c(C#N)c(=O)n1C	-1	136*	6	0	6	4
CC(Sc1ncnc2sccc12)C(=O)Nc1ccc(C(N)=O)cc1 (stereo not given)	-4	54*	-4	-2	3	-8
COc1ccccc1-c1cc(NC(C)=O)c2ncc(-c3cccc(C(C)=O)c3)n2c1	-4	.	.	0	.	.
Cc1ccc(S(=O)(=O)N2CCN(CC(=O)NCC3(N4CCOCC4)CCCCC3)CC2)cc1	-1	4	.	i	.	.
O=C(O)c1ccc(/C=C2\SC(=S)N(NC(=O)c3ccccc3[N+](=O)[O-])C2=O)cc1	-2	5	2	0	10	.
COc1cccc2c1C(=O)c1c(O)c3c(c(O)c1C2=O)CC(O)(C(C)=O)CC3OC1CC(N(C)C)C(O)C(C)O1 (stereo not given)	60*	-776	.	17	.	.
Nc1ccc(C(=O)NN2C(=O)[C@H](Cl)C2c2ccc(Cl)cc2)cc1 (stereo not given in full)	-3	-20	.	-1	.	.
CCN(CC)c1ccc(N=Cc2ccc(N(CC)CC)cc2O)cc1	-2	162*	1	i	61	-19
COc1ccc(-c2cc(=O)oc3c(C)c(OC(=O)c4cccs4)ccc23)cc1	-1	109*	1	1	-6	-5
CCN(C(=O)COC(=O)c1cc(Cl)ccc1OC)c1c(N)n(Cc2ccccc2)c(=O)[nH]c1=O	0	7	12*	i	2	0
CCN(CC)S(=O)(=O)c1cc(C(=O)OCC(=O)Nc2cccc(Br)c2)ccc1F	56*	-2	2	0	10	-59
COc1ccccc1/C=C1\SC(=S)N(CCC(=O)Nc2ccc(C(=O)O)c(O)c2)C1=O	-6	-8	1	-2	32	-47
O=C(NNC(=O)c1ccc2ccccc2c1O)Nc1ccc(F)cc1	2	6	1	-1	-13	-3
Cc1ccc(NC(=O)CN(C)S(=O)(=O)c2cccc3nsnc23)cc1	-4	-3	-2	0	-14	-1
O=C(CSc1ccc(-c2nc3ccccc3[nH]2)cn1)Nc1ccc(S(=O)(=O)NC2CC2)cc1	33*	-3	1	0	2	-258
COc1ccc(-n2c(O)c(/C=C3\C=Nc4ccccc43)c(=O)[nH]c2=O)cc1	-3	304*	.	3	.	.
Cc1cc(C)c2cc3c(N)c(C(=O)Nc4c(C)[nH]c(=O)[nH]c4=O)sc3nc2c1	-1	155*	1	0	9	-4
Nc1nonc1-n1nnc(C(=O)N/N=C/c2cccc(O)c2)c1CN1CCCC1	-1	2	0	31*	-3	.

Source: PubChem BioAssay (several laboratories)
